Consider 58 compounds from ChEMBL document CHEMBL4513216, “Probing the Open Global Health Chemical Diversity Library for Multistage-Active Starting Points for Next-Generation Antimalarials” (ACS Infect Dis, 2020).

The campaign covered roughly 69,000 compounds. About 8,600 (12%) showed an effect of 50% or more. This is one part of a sample in which strong results are shown more often than they occur.

This experiment relates to Plasmodium berghei. As to the kind of experiment: Screen against P. berghei liver stage (PbLuc), transformed with Luciferase, at 10uM. Conditions: tested at 10 uM. The experiment is classed as functional, HepG2.
`O=C(CN1CCCC(c2ccn[nH]2)C1)Nc1nc2c(s1)CCC2` (stereo not drawn): the INHIBITION turned out to be 83.2%.
As to `Cc1noc(CN2CCC(c3ccnn3CCO)CC2)n1`, the INHIBITION stood at 49.6%.
Under `CC(C)C(=O)N1CC[C@H]2N(C)CC[C@@]2(C(=O)N2CCCC2)CC1` stands 3.81%; under `O=C(CN1CCOC1=O)N(Cc1ccccc1)Cc1nccs1`, 22.1%; under `CN1C(=O)CC(c2ccccc2)C12CCN(CC1CC1)CC2` (stereo not drawn), -40.5%.
Under `Cn1c(=O)c2cc(C(=O)NCc3ccncc3)ccc2n(C)c1=O` stands -4.82%; under `CCC[C@@H]1CN(Cc2ccc(C(F)(F)F)nc2)C[C@H]1C(=O)O`, 37.2%.
The value for `OCc1ccc(-c2c(-c3ccccc3)ncn2CCN2CCOCC2)o1` was 53.3%.
On to `Cc1nn(C)c(C)c1S(=O)(=O)NCC(C)(O)c1ccc2c(c1)OCO2` (stereo not drawn), for which the INHIBITION turned out to be 34.3%.
With `CC(CO)(NCc1noc(Cc2ccccc2)n1)C1CCCCC1` (stereo not drawn), the INHIBITION is reported as -1.7%.
The value for `Cc1noc([C@H]2C[C@H]3OCC[C@H]3N(S(C)(=O)=O)C2)n1` was -31.3%.
The value for `CC(C)c1n[nH]c(C(=O)NC(C)c2ccncc2)c1Br` (stereo not drawn) was -9.76%; that for `CS(=O)(=O)N1CCC(Nc2ccnc3ccc(Cl)cc23)CC1` was -20.6%.
The value for `O=C(NCc1cccnc1)c1cn(CCc2ccccc2)nn1` was 12.9%.
As to `CC(=O)N1CCOC(c2cncc(CCC(=O)N(C)C)n2)C1` (stereo not drawn), the INHIBITION amounted to -6.73%.
With `CCC(C)NC(=O)CCNC(=O)Nc1ccc(-n2cncn2)c(F)c1` (stereo not drawn), the INHIBITION worked out at 22.69%.
Under `CN(C)[C@@H]1COC[C@@H]2CN(Cc3ccc4c(c3)OCO4)C[C@@H]21` stands -13.7%; under `Cn1nccc1-c1cc(C2CCN(S(C)(=O)=O)CC2)ccn1`, 42.4%; under `CC1(C)CC(NC(=O)c2cnn(-c3ccccc3F)c2N)CC(C)(C)N1`, -33%.
Under `Cc1cnn(CC2CCCN2CC(=O)Nc2cc(C)nn2C)c1` (stereo not drawn) stands 38.6%; under `COc1cccc(-c2ncc(CN3CC[C@H](CO)[C@@H](O)C3)s2)c1`, 15.7%.
Under `COc1cccc(-c2ncc(CN3C[C@H]4CC[C@@H](C3)N(C)C4=O)s2)c1` stands 78.9%; under `CC(=O)NCC1CCC2(CCN(c3ncnc4oc(C)nc34)CC2)O1` (stereo not drawn), 34.9%; under `CCc1noc(CN(CC(=O)N2CCCCC2)c2ccc(C)cc2)n1`, 50.1%.
For `O=C1CCCN1Cc1nnn2c1CN(c1cccnc1)CCC2`, the INHIBITION was 6.67%.
The value for `c1cc(-c2nc(C3CCN(Cc4ccsc4)CC3)no2)ccn1` was 50.8%.
The value for `COCCOCC(=O)N1CCC(c2ccccc2F)C1` (stereo not drawn) was -112%; that for `Cn1cc(CN2CCC3(CC2)CN(C(=O)c2cnccn2)CCO3)cn1` was -13.2%; that for `COC[C@@]12CCC[C@@H]1CN(C(=O)COC1CCCC1)C2` was 32.5%.
Under `CCOCCCNC(=O)CCSCc1csc(C)n1` stands 63.8%; under `Cc1nc(CO[C@H]2CN(C(=O)c3cnoc3C)[C@@H]3COC[C@H]23)cs1`, 24.9%; under `Cc1cc(C)n(CC2CCCN2C(=O)c2cccc(C#N)c2)n1` (stereo not drawn), -3.585%.
Regarding `Cc1nc(NC(C)C)nc2c1CN(Cc1nccn1C)CC2`, the INHIBITION was -4.02%.
With `CC(O)CN1CCN(C(=O)CCOC(C)C)CC1` (stereo not drawn), the INHIBITION was 8.05%.
In the case of `COc1cc(-c2nc3c([nH]2)CCCNC3=O)ccc1O`, the INHIBITION is -53%.
The value for `Cc1nn(C)c(N2CCOCC2)c1CNCc1ccc(N(C)C)nc1` was 51.1%; that for `CC(c1ccon1)N(C)Cc1cc(O)c2cc(F)ccc2n1` (stereo not drawn) was 36%; that for `CCCOc1ccccc1NCC(=O)Nc1ccc(CC)cc1` was 15%.
The value for `CCCC1c2ccccc2CCN1CCS(C)(=O)=O` (stereo not drawn) was 22.8%; that for `CCC(=O)Nc1ccc2c(c1)C1(CCOCC1)CN2CCF` was 10.4%; that for `COC(=O)CNC(=O)c1cn(-c2ccccn2)c(=O)c2ccccc12` was -21.4%.
Under `Cc1ccc(C)c(S(=O)(=O)NC(=O)c2cccc3c2OCCO3)c1` stands 68.8%.
Turning to `c1ccc(C(CNc2ncccn2)N2CCOCC2)nc1` (stereo not drawn), the INHIBITION is 3.48%.
The value for `CC(C)c1noc(C(C)N2CCN(Cc3noc(C4CC4)n3)CC2)n1` (stereo not drawn) was 27.6%; that for `Cc1cc(CN2CCN(C(=O)CCc3ccco3)CC2)on1` was 14%.
The value for `Cc1cc(C(=O)N2CC[C@@H]3CN(c4ncccn4)CCO[C@@H]3C2)c(C)o1` was 33.5%; that for `O=C(O)C1CC2(CCN(c3nccc4ccccc34)CC2)CN1` (stereo not drawn) was 93.1%; that for `O=C1CCC2(CCN(c3ncc(F)cn3)CC2)N1Cc1ccncc1` was 35.8%.
The value for `Cc1cc(SC(C)(C)C)ccc1NC(C)C(=O)NC(N)=O` (stereo not drawn) was 65.7%; that for `Cc1ccc(S(=O)(=O)N(C)c2ccsc2C(=O)NCC(C)C)cc1` was 28.4%.
On to `COCc1cccc(CNCc2c(C(C)C)nn(C)c2N(C)C)c1`, for which the INHIBITION amounted to 50.8%.
The value for `CCCN1CC(NC(=O)Nc2nc(C)n(C(C)C)n2)CC1=O` (stereo not drawn) was 44.6%; that for `CN(CCOc1cccc(CNS(C)(=O)=O)c1)C1CCOCC1` was 39.5%; that for `Cc1cc2n(n1)CC(CNCCc1cnn(C)c1)CN2` (stereo not drawn) was 54.3%.
On to `CCN1C[C@H]2[C@@H](C1)N(S(=O)(=O)c1cccnc1)CC[C@H]2OC`, for which the INHIBITION is on record as 59.1%.
Under `CS(=O)(=O)N[C@@H]1CCN(Cc2nccs2)[C@H]1Cc1ccncc1` stands 30.5%; under `CC1=Nc2c(c(=O)[nH]n2C(C)C)C(c2ccc(F)c(F)c2)S1` (stereo not drawn), -3.95%.
The value for `NC(c1ccc(F)cc1)c1cccs1` (stereo not drawn) was 55%.
